The record followed here is PubChem BioAssay (NCATS).

Each structure is given as a SMILES string. Where “and” joins values, the source holds several entries; their conditions need not be identical. Identical values can stand only once. Results filed as inconclusive are left out. Unmarked numbers belong to inactive results. Calls of active or inactive are those of the source. Calls follow the shape of the dose curve; as a rule, active = well fitted inhibition curve with a large enough effect; inconclusive = small, poorly fitted or top-dose-only effect; inactive = flat fitted curve, though single readings scatter.

One assay concerns CRL-7250. Kind of assay: Cytotoxic Profiling of Annotated Libraries Using Quantitative High-Throughput Screening (AID 1296008). Also: potency is read from the fitted curve at half-maximal effect. As to max response: % is scaled to controls: 0 for no effect and ±100 for the full control effect. Conditions: Five cell lines viability, CellTiter-Glo ATP luminescence, 48-72 h; max response: stronger effect = lower value. The gist of the method: (§1)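 Cytotoxicity was measured as CellTiter-Glo ATP luminescence, read after 10 min at room temperature. Compound treatment of the cells lasted 48 or 72 hr at 37 degrees Celsius in a qHTS format.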

In assay [1] the test system is HaCat. The assay is described as above. Conditions: Five cell lines viability, CellTiter-Glo ATP luminescence, 48-72 h; max response: stronger effect = lower value. The gist of the method: as §1
Assay [2] relates to HACAT. Kind of assay: qHTS assay to identify novel small-molecules to repurpose for Merkel cell carcinoma treatment (AID 1296009). Also: potency is read from the fitted curve at half-maximal effect. Conditions: MCC and control cell lines, CellTiter-Glo viability, 72 h; at 44.8 µM (top of the series) unless noted. In a few lines: (§2)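 Cell viability, measured as CellTiter-Glo luminescence, was normalized between DMSO and no-cell wells. The cells had been exposed to 8- or 11-point compound dilutions for 72 hr at 37 degree celsius.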

For a further assay, the system named is MCC-13. The description is as above. The note with it: MCC and control cell lines, CellTiter-Glo viability, 72 h; series mostly up to 46 µM. The gist of the method:
as §2

A further assay relates to MCC-26. The assay is described as above. The note with it: MCC and control cell lines, CellTiter-Glo viability, 72 h; series mostly up to 46 µM. In a few lines: as §2
A further assay has as its system KB-3-1. Kind of assay: Cytotoxic Profiling of Annotated Libraries Using Quantitative High-Throughput Screening (AID 1296008). Also: potency is read from the fitted curve at half-maximal effect. As to max response: % is scaled to controls: 0 for no effect and ±100 for the full control effect. The note with it: Five cell lines viability, CellTiter-Glo ATP luminescence, 48-72 h; max response: stronger effect = lower value. The gist of the method:
as §1

A further assay concerns NIH3T3. The assay is described as above. Conditions: Five cell lines viability, CellTiter-Glo ATP luminescence, 48-72 h; max response: stronger effect = lower value. In a few lines: as §1
For the next assay, the system named is P94_40. Kind of assay: qHTS profiling for inhibitors of Plasmodium falciparum proliferation (AID 504749).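 Also: 0% = DMSO vehicle and full inhibition = artemisinin control.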 Conditions: P. falciparum in erythrocytes, SYBR Green DNA, 72 h; series mostly up to 28.7 µM. The gist of the method: (§3)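 SYBR Green fluorescence of parasite DNA, read after lysis and overnight dark incubation, measured growth over 72 h in erythrocyte culture at 0.3% parasitemia and 2.5% hematocrit. Data normalised to DMSO and 0.29 uM artemisinin, with plate-drift correction.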

In the next assay the test system is PAD. Described as above. The note with it: P. falciparum in erythrocytes, SYBR Green DNA, 72 h; series mostly up to 28.7 µM. In a few lines:
as §3

In another assay the test system is PC15. Described as above. Conditions: P. falciparum in erythrocytes, SYBR Green DNA, 72 h; series mostly up to 28.7 µM. In a few lines: as §3
The subject of another assay is PC26. The assay is described as above. The note with it: P. falciparum in erythrocytes, SYBR Green DNA, 72 h; series mostly up to 28.7 µM. The gist of the method:
as §3

The test system of the next assay is PC49. Described as above. Conditions: P. falciparum in erythrocytes, SYBR Green DNA, 72 h; series mostly up to 28.7 µM. In a few lines: as §3
The next assay has as its system SC27B. Described as above. The note with it: P. falciparum in erythrocytes, SYBR Green DNA, 72 h; series mostly up to 28.7 µM. In a few lines: as §3
For a further assay, the system named is TAB109. Described as above. Conditions: P. falciparum in erythrocytes, SYBR Green DNA, 72 h; series mostly up to 28.7 µM. In a few lines: as §3
The test system of another assay is TAB113. The assay is described as above. The note with it: P. falciparum in erythrocytes, SYBR Green DNA, 72 h; series mostly up to 28.7 µM. In a few lines: as §3
In the next assay the test system is TAB165. The assay is described as above. The note with it: P. falciparum in erythrocytes, SYBR Green DNA, 72 h; series mostly up to 28.7 µM. The gist of the method: as §3
The test system of another assay is W2. The description is as above. Conditions: P. falciparum in erythrocytes, SYBR Green DNA, 72 h; series mostly up to 28.7 µM. The gist of the method: as §3
The test system of a further assay is P93_24. The assay is described as above. The note with it: P. falciparum in erythrocytes, SYBR Green DNA, 72 h; series mostly up to 28.7 µM. The gist of the method:
as §3

The test system of the next assay is HEK293. Kind of assay: Cytotoxic Profiling of Annotated Libraries Using Quantitative High-Throughput Screening (AID 1296008). Also: potency is read from the fitted curve at half-maximal effect. As to max response: % is scaled to controls: 0 for no effect and ±100 for the full control effect. Conditions: Five cell lines viability, CellTiter-Glo ATP luminescence, 48-72 h; max response: stronger effect = lower value. The gist of the method: as §1
Also: nearly all actives have a fitted effect of over 60% in size.

Regarding `NCc1c[nH]c(=S)n1[C@H]1CCc2c(F)cc(F)cc2C1`, the Potency in the assay on CRL-7250 is 16.6 µM (active). Besides, the result in the assay on HaCat [1] and in the assay on HACAT [2] was inactive. Further, the Potency result in the assay with MCC-13 and in the assay on MCC-26 was “inactive” each time.

Consider `Cc1ccc(C(=O)N(CCCN)[C@@H](c2nc3cc(Cl)ccc3c(=O)n2Cc2ccccc2)C(C)C)cc1`, for which the figures for the max response in the assay on CRL-7250 and in the assay on NIH3T3 were -35.4% and -42.8%, respectively. Moreover, the Potency is 0.0008 µM (active) in the assay on KB-3-1 and 0.0296 µM (active) in the assay on MCC-13.

Regarding `COc1cc(CNC(=O)CCCCC=CC(C)C)ccc1O`, the max response in the assay on CRL-7250 is -19.8%; in the assay with HaCat [1] it was 3.92%; in the assay on KB-3-1, -24.7%. The Potency with NIH3T3 is 10.5 µM (active). For the same compound, the Potency entry in the assay with MCC-13 and in the assay on MCC-26 was “inactive” throughout.

`C[C@@]1(C(=O)Nc2ccc(F)nc2)CCCN1c1nc(Nc2cc(C3CC3)[nH]n2)c2cccn2n1`: the Potency in the assay with CRL-7250 is 11.8 µM (active) and 11.6 µM (active); in the assay with MCC-26 it was 16.6 µM (active). Moreover, the max response with HaCat [1] was -23.7%; in the assay on KB-3-1, -30.1%.

Turning to `CN1CC(=O)N2C(Cc3c([nH]c4ccccc34)[C@H]2c2ccc3c(c2)OCO3)C1=O` (stereo partly drawn), the Potency entry in the assay on P94_40, with PAD, with PC26, with SC27B, with TAB109 and with TAB113 was “inactive” throughout. The Potency entry with TAB165, in the assay with W2, in the assay on MCC-13 and in the assay on MCC-26 was “inactive” in each case. Moreover, the compound was called inactive in the assay on PC15 and in the assay on PC49. For the same compound, the max response was -5.59% in the assay with CRL-7250, 4.52% in the assay on HaCat [1] and -12.7% with KB-3-1.

For `Cc1c(-c2cccc3c(CCCOc4cccc5ccccc45)c(C(=O)O)n(Cc4cccnc4)c23)c(COc2ccc(N3CCN([S+](=O)([O-])N(C)C)CC3)cc2)nn1C`, the figures for the max response in the assay on CRL-7250, in the assay on HaCat [1] and in the assay on NIH3T3 were -2.89%, -5.9% and -4.88%, respectively. The Potency result in the assay on MCC-13 and with MCC-26 was “inactive” throughout.

On to `CCC(=O)OCC(=O)[C@@]1(OC(=O)CC)[C@@H](C)C[C@@H]2[C@H]3CCC4=CC(=O)C=C[C@]4(C)[C@@]3(F)[C@@H](O)C[C@@]21C`, for which the values for the max response with CRL-7250, in the assay with HaCat [1] and in the assay on NIH3T3 were -3.82%, -0.0521% and 0.981%, respectively. Also, the call with KB-3-1 was inactive. Besides, the Potency entry in the assay on MCC-13 and in the assay on MCC-26 was “inactive” each time.

As to `Cc1cc(CS(=O)(=O)c2ccccc2)cc(OCc2ccc(CN3CCC[C@H]3CO)cc2)c1`, the Potency with CRL-7250 is 1.32 µM (active); with HaCat [1], 1.48 µM (active); in the assay on KB-3-1, 3.72 µM (active); in the assay with NIH3T3, 2.96 µM (active). Besides, the Potency entry in the assay on MCC-13 and in the assay on MCC-26 was “inactive” throughout.

Take `C#C[C@]1(O)CC[C@H]2[C@H]3CCc4cc(OC)ccc4[C@H]3CC[C@@]21C`: the max response in the assay on CRL-7250 is -5.04%; in the assay with HaCat [1], 0.906%; in the assay with KB-3-1 it was -15.5%; in the assay with NIH3T3 it was 2.86%. Moreover, the Potency entry with MCC-13 and in the assay on MCC-26 was “inactive” each time.

For the compound `C[C@@H]1CC=CC=CC=CC=C[C@@H](O[C@@H]2O[C@H](C)[C@@H](O)[C@H](N)[C@H]2O)C[C@@H]2O[C@](O)(C[C@@H](O)C[C@@H]3O[C@@H]3C=CC(=O)O1)C[C@H](O)[C@@H]2C(=O)O`, the values for the max response in the assay with CRL-7250, in the assay with HaCat [1] and in the assay on NIH3T3 were -2.36%, -1.58% and 4.91%, respectively. The Potency entry with MCC-13 and in the assay with MCC-26 was “inactive” in each case.

As for `COc1ccc(C=CC(=O)Nc2ccccc2C(=O)O)cc1OC`, the max response in the assay on CRL-7250 was -5.04%; in the assay on HaCat [1], -7.89%; with KB-3-1, 7.16%; with NIH3T3 it was 0.371%. Besides, the Potency entry in the assay with MCC-13 and in the assay with MCC-26 was “inactive” each time.

With `COc1cc2c(cc1OC)CC(=O)N(CCCN(C)C[C@H]1Cc3cc(OC)c(OC)cc31)CC2`, the Potency result with P93_24, in the assay on P94_40, with PAD, in the assay with PC26, in the assay on SC27B and in the assay on TAB109 was “inactive” each time. In addition, the Potency result in the assay on TAB113, in the assay with TAB165, in the assay on MCC-13 and with MCC-26 was “inactive” each time. The call with PC15 and in the assay on PC49 was inactive. Moreover, the max response in the assay with CRL-7250 was 4.25%; in the assay with HaCat [1], -15.9%; with KB-3-1, 6.36%; in the assay on NIH3T3 it was -18.8%.

Turning to `CCCCC(C)(C)[C@H](O)C=C[C@H]1[C@H](O)CC(=O)[C@H]1CC=CCCCC(=O)O`, the max response in the assay on CRL-7250 was -10.4%. Further, the outcome in the assay with HaCat [1], with KB-3-1 and in the assay on HACAT [2] was inactive. In addition, the Potency result in the assay with MCC-13 and with MCC-26 was “inactive” each time.

As for `CCC(=C(CC)c1ccc(O)cc1)c1ccc(O)cc1`, the max response with CRL-7250 is 2.3%; in the assay on NIH3T3, -12.1%. The result in the assay with HaCat [1] and in the assay on HACAT [2] was inactive. Besides, the Potency entry in the assay with MCC-13 and in the assay with MCC-26 was “inactive” throughout.

In the case of `CC(=O)O[C@]1(C(C)=O)CC[C@H]2[C@@H]3C=C(Cl)C4=CC(=O)[C@@H]5C[C@H]5[C@]4(C)[C@@H]3CC[C@@]21C`, the call with CRL-7250, in the assay on KB-3-1 and with NIH3T3 was inactive. Also, the max response in the assay with HaCat [1] was -0.438%. Also, the Potency entry in the assay with MCC-13 and in the assay with MCC-26 was “inactive” throughout.

For `O=C(Nc1cccc(C(F)(F)F)c1)Nc1cc(S(=O)(=O)NC2CC2)ccc1-c1ccsc1`, the max response in the assay on CRL-7250 was -35.6%; with HaCat [1] it was -22.2%; with NIH3T3, -27%. The Potency result with MCC-13 and in the assay with MCC-26 was “inactive” throughout.

For the compound `CCC(=C(c1ccc(O)cc1)c1ccc(OCCNC)cc1)c1ccccc1`, the max response was -6.43% in the assay with CRL-7250 and -11.9% in the assay with HaCat [1]. Also, the Potency result in the assay with MCC-13 and in the assay with MCC-26 was “inactive” in each case.

Consider `CC(C)c1onc(-c2c(Cl)cccc2Cl)c1COc1ccc(C=Cc2cccc(C(=O)O)c2)c(Cl)c1`, for which the max response is -1.7% with CRL-7250, -7.35% in the assay on HaCat [1], 6.78% in the assay on KB-3-1 and 4.7% in the assay with NIH3T3. The Potency result in the assay on MCC-13 and in the assay with MCC-26 was “inactive” throughout.

In the case of `O=c1[nH]c(=O)n([C@H]2C[C@@H](O)[C@@H](CO)O2)cc1I`, the max response in the assay on CRL-7250 was -2.59%; in the assay on HaCat [1] it was 1.35%; in the assay with NIH3T3, 3.2%. Besides, in the assay with KB-3-1, the result was inactive. Moreover, the Potency entry in the assay on MCC-13 and with MCC-26 was “inactive” each time.

`NC(=O)c1nnn(Cc2cc(Cl)c(C(=O)c3ccc(Cl)cc3)c(Cl)c2)c1N`: the Potency with HEK293 is 20.9 µM (active). Moreover, the max response in the assay on HaCat [1] is -5.54%; in the assay with KB-3-1, -25.7%. The Potency entry in the assay on MCC-13 and with MCC-26 was “inactive” each time.
